This note sets out measurements from PubChem BioAssay (NCATS).

For assay [1], the target named is Cytochrome P450 3A7 (Homo sapiens) (UniProt P24462). Description: Cytochrome P450 family 3 subfamily A member 7 (CYP3A7) small molecule antagonists: luciferase biochemical qHTS assay (AID 1963596). Also: % is scaled to controls: 0 for no effect and ±100 for the full control effect; nearly all actives have a fitted effect of over 40% in size. In outline: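 Biochemical CYP3A7 activity measured with P450-Glo system: luciferin formed from proluciferin substrate in NADPH-driven reaction (1 h, room temperature) after 10 min compound preincubation. Signal in relative luminescence units.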
Sequence of Cytochrome P450 3A7 (Homo sapiens) (P24462 whole entry, looked up): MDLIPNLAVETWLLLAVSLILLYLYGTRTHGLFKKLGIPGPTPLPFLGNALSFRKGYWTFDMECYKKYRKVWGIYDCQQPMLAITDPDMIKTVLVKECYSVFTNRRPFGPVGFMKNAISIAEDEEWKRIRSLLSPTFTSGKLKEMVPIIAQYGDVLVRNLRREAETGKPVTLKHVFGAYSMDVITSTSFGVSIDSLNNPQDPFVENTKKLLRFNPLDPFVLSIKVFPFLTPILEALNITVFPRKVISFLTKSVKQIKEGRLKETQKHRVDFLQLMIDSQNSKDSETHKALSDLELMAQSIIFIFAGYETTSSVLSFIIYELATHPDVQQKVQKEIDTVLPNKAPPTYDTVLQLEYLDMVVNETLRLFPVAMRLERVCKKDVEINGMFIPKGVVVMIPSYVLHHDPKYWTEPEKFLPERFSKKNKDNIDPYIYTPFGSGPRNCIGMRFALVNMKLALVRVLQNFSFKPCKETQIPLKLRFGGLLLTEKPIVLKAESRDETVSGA

Assay [2] can be described thus: Viability qHTS for spleen associated tyrosine kinase inhibitor (SYKi) naive MV4-11 cells (AID 1963823). Also: nearly all actives have a fitted effect of over 40% in size. Put shortly:
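SYKi-naive MV4-11 AML cells, 500 per well, were exposed to library compounds for 72 hr at 37 C, 5% CO2. Viability was then read by CellTiter-Glo luminescence after 10 min at room temperature.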
Background: In qHTS, concentration-response curves come from the screen itself.

Assay [3] can be described thus: Cellular viability qHTS for adrenocortical cancer (ACC) cell line SW-13 (AID 1963989). Also: nearly all actives have a fitted effect of over 65% in size. Also: potency is read from the fitted curve at half-maximal effect.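 As to activity (max response): cells grown in serum-free medium with ITS supplement; % is scaled to controls: 0 for no effect and ±100 for the full control effect.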 The note with it: SW-13 ACC cells viability, CellTiter-Glo, 48 h; activity (max response): active compounds read low. In outline: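 SW-13 cells in ITS-supplemented serum-free DMEM were plated overnight, then exposed for 48 h at 37C to compound titrations (up to 46 uM final). Viability was read by CellTiter-Glo luminescence; four-parameter logistic fits gave IC50 and efficacy.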

The nature of assay [4]: Cellular viability qHTS for adrenocortical cancer (ACC) cell line NCI-H295R (AID 1963990). Also: nearly all actives have a fitted effect of over 60% in size. Also: potency is read from the fitted curve at half-maximal effect.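 As to activity change, negative = viability loss: 0% = DMSO only wells and -100% = full killing with cytotoxic reference compound.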 In outline: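 Luminescent ATP read-out (CellTiter-Glo, 20 min RT) after 48 h drug exposure of NCI-H295R cells; a titration up to 46 uM final. Data normalized to doxorubicin (100% inhibition) and DMSO (0%); 4-parameter fit gives IC50, max response.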
Assay [5] in a line: Viability qHTS for spleen associated tyrosine kinase inhibitor (SYKi) drug resistant MV4-11 cells (AID 1963824). Also: nearly all actives have a fitted effect of over 35% in size. Also: potency is read from the fitted curve at half-maximal effect. Put shortly:
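SYK inhibitor-resistant MV4-11 AML cells, 500 per well, added to predispensed compounds and incubated 72 hr at 37 C, 5% CO2. Viability measured by CellTiter-Glo luminescence after 10 min at room temperature.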

The nature of assay [6]: Quantitative highthroughput screen to assess conditional lethalithy of NOMO1 cells grown in RPMI1640 with untreated serum (RPMI+s) (AID 1963876). Also: nearly all actives have a fitted effect of over 35% in size. Also: potency is read from the fitted curve at half-maximal effect.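 As to Viability: 100% = DMSO wells and 0% = empty wells without cells.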 In outline: (§1)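 Each medium arm—HPLM with 10% dialyzed FBS, or RPMI1640 with 5 mM glucose and 10% untreated or dialyzed FBS—was screened against an 11-point, 3-fold compound titration for 48 h at 37 °C, with CellTiter-Glo luminescence as endpoint.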

The nature of assay [7]: Quantitative highthroughput screen to assess conditional lethalithy of NOMO1 cells grown in RPMI1640 with dialyzed fetal bovine serum (RPMI+ds) (AID 1963877).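 Also: series mostly up to about 46 µM; 100% = DMSO control wells and 0% = empty wells; nearly all actives have a fitted effect of over 30% in size.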 In outline:
as §1

The nature of assay [8]: Quantitative highthroughput screen to assess conditional lethalithy of NOMO1 cells grown in Human Plasma-Like Medium with dialyzed fetal bovine serum (HPLM+ds) (AID 1963878). Also: nearly all actives have a fitted effect of over 35% in size. Also: potency is read from the fitted curve at half-maximal effect.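 As to Viability: 100% = DMSO wells and 0% = empty wells on each plate.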 In outline:
as §1

The nature of assay [9]: Quantitative highthroughput screen to assess conditional lethalithy of P12 Ichikawa cells grown in Human Plasma-Like Medium with dialyzed fetal bovine serum (HPLM+ds) (AID 1963879). Also: nearly all actives have a fitted effect of over 35% in size. Also: potency is read from the fitted curve at half-maximal effect. As to Viability: series mostly up to about 46 µM. The note with it: Potency: viability. Put shortly: as §1
The nature of assay [10]: Quantitative highthroughput screen to assess conditional lethalithy of SEM cells grown in Human Plasma-Like Medium with dialyzed fetal bovine serum (HPLM+ds) (AID 1963882). Also: nearly all actives have a fitted effect of over 35% in size. Also: potency is read from the fitted curve at half-maximal effect. As to Viability: series mostly up to about 46 µM. In outline:
as §1

Assay [11] can be described thus: Quantitative highthroughput screen to assess conditional lethalithy of SEM cells grown in RPMI1640 with unreated serum (RPMI+s) (AID 1963883). Also: nearly all actives have a fitted effect of over 35% in size. Also: potency is read from the fitted curve at half-maximal effect.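 As to Viability: 100% = DMSO wells and 0% = empty wells without cells.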 Put shortly:
as §1

Assay [12] can be described thus: Quantitative highthroughput screen to assess conditional lethalithy of SEM cells grown in RPMI1640 with dialyzed fetal bovine serum (RPMI+ds) (AID 1963884). Also: nearly all actives have a fitted effect of over 35% in size. Also: potency is read from the fitted curve at half-maximal effect.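 As to Viability: series mostly up to about 46 µM; 100% = DMSO control wells and 0% = empty wells without cells.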 In outline:
as §1

A short description of assay [13]: Quantitative highthroughput screen to assess conditional lethalithy of P12 Ichikawa cells grown in RPMI1640 with dialyzed fetal bovine serum (RPMI+ds) (AID 1963880). Also: nearly all actives have a fitted effect of over 35% in size. Also: potency is read from the fitted curve at half-maximal effect.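 As to Viability: 100% = DMSO wells and 0% = empty wells on each plate.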 The settings on record: Potency: P12-Ichikawa viability. Put shortly:
as §1

A short description of assay [14]: Quantitative highthroughput screen to assess conditional lethalithy of P12 Ichikawa cells grown in RPMI1640 with untreated serum (RPMI+s) (AID 1963881). Also: nearly all actives have a fitted effect of over 35% in size. Also: potency is read from the fitted curve at half-maximal effect.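 As to Viability: series mostly up to about 46 µM; 100% = DMSO wells and 0% = empty wells without cells.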 The settings on record: Potency: viability. In outline: as §1

Where “and” joins values, the source holds several entries; their conditions need not be identical. Identical values can stand only once. Inconclusive results are not listed. Unmarked numbers belong to inactive results. Calls of active or inactive are those of the source. Calls follow the shape of the dose curve; as a rule, active = well fitted curve in the direction sought with a large enough effect; inconclusive = small, poorly fitted or top-dose-only effect, or another doubt; inactive = no such curve, though single readings can be large; an effect the other way counts as inactive or inconclusive.

As to `CC1CN(c2cc3c(cc2F)c(=O)c(C(=O)O)cn3-c2ccc(F)cc2F)CCN1` (stereo not given), in assay [1], the activity change, negative = inhibition was 17% [at 4.83 µM]. Also, the viability (% of control) in [2] was 91.3% [at 4.97 µM]. Further, in [3], the activity (max response) is -5.86%. For the same molecule, the activity change, negative = viability loss in assay [4] is 1.32% [at 3.81 µM].
For `CCOC(=O)[C@H](CCc1ccccc1)N[C@@H](C)C(=O)N1CCC[C@H]1C(=O)O`, the Potency result in assay [1], in [2] and in assay [4] was “inactive” each time. Besides, in [3], the activity (max response) was 11.5% and -12%.
In the case of `CCCCC(O)/C=C(C)/C=C/C=C/C(=O)N1CCCC1=O` (stereo not given), the Potency entry in assay [1], in assay [2] and in [4] was “inactive” each time. Further, in assay [3], the activity (max response) is 10.5%.
Take `Cc1onc(-c2ccccc2)c1C(=O)Cl`: the Potency entry in assay [1], in assay [2] and in assay [4] was “inactive” throughout. In addition, the activity (max response) in assay [3] is 12.7%.
As for `CCc1cccc(CC)c1NC(=O)CN(CC(=O)O)CC(=O)O`, the Potency result in assay [1], in assay [2] and in [4] was “inactive” in each case. Further, in [3], the activity (max response) is 1.3%.
Take `NCCNCCNCCN`: the Potency entry in assay [1], in assay [2] and in assay [4] was “inactive” each time. In addition, the activity (max response) in [3] is 13.6%.
In the case of `CCCc1nc(C(C)(C)O)c(C(=O)O)n1Cc1ccc(-c2ccccc2-c2nn[nH]n2)cc1`, the Potency result in assay [1], in assay [5], in assay [6], in assay [7], in assay [8] and in assay [9] was “inactive” each time. Also, the Potency result in [10], in assay [11], in [12] and in assay [4] was “inactive” each time. In [3], the activity (max response) is 8.92%.
As for `CCN(CCO)CCCC(C)Nc1ccnc2cc(Cl)ccc12` (stereo not given), in assay [1], the activity change, negative = inhibition was 10.6% [at 4.83 µM]. The viability, % of control in assay [5] is 88.8% [at 4.97 µM]. Moreover, the Potency in [6] is 10.5 µM (active); in [9], 4.18 µM (active); in assay [13], 2.64 µM (active); in assay [14], 10.5 µM (active). In assay [3], the activity (max response) was 4.84% and 9.37%. Moreover, the activity change, negative = viability loss in assay [4] was 1.42% [at 3.81 µM] and 0.71% [at 3.81 µM].
`CN1CCN(C2=Nc3ccccc3Nc3ccc(O)cc32)CC1`: the Potency entry in assay [1] and in assay [5] was “inactive” throughout.
As to `Cn1nnc2c(C(N)=O)ncn2c1=O`, the Potency result in [1], in assay [5] and in assay [4] was “inactive” throughout. Besides, the Potency in assay [8] was 18.7 µM (active); in assay [12] it was 0.235 µM (active).
For `CCCN[C@H]1CCc2nc(N)sc2C1`, the Potency result in assay [1], in [6], in [7], in assay [8], in assay [9] and in [13] was “inactive” each time. In addition, the Potency entry in [14], in assay [10], in [11], in [12] and in [4] was “inactive” throughout. For the same molecule, the Potency in [5] is 4.17 µM (active). Moreover, the activity (max response) in [3] is -1.3% and 3.21%.
On to `Cc1cc(=O)oc2cc(O)ccc12`, for which the Potency entry in assay [1], in assay [5], in assay [6], in [7], in assay [8] and in assay [9] was “inactive” each time. Further, the Potency entry in [13], in [14], in assay [11], in assay [12] and in [4] was “inactive” each time. For the same molecule, the activity (max response) in assay [3] is -3.93% and 10.3%.
Turning to `Cn1cc(-c2ccc(F)c(C(F)(F)F)c2)nc1C1CCN(c2ncnc3[nH]ncc23)CC1`, the Potency entry in [1], in [5], in assay [6], in [7], in assay [8] and in assay [9] was “inactive” in each case. Besides, the Potency entry in assay [13], in assay [14], in [10], in assay [11] and in [4] was “inactive” throughout. Besides, the activity (max response) in [3] was 13.1%.
On to `COc1cc(N2CCOCC2)ccc1NC(=O)c1csc(-c2cccnc2)n1`, for which, in assay [1], the Potency result was “inactive”. In [5], the Potency is 0.259 µM (active).
Consider `CCn1cc(C(=O)O)c(=O)c2cc(F)c(N3CCNCC3)nc21`, for which the Potency entry in assay [1], in assay [9], in assay [13], in assay [14], in assay [10] and in [11] was “inactive” throughout. Moreover, the Potency entry in assay [12] and in assay [4] was “inactive” in each case. Also, in [5], the Potency was 2.66 µM (active). The activity (max response) in [3] was 4.85%.
Regarding `N[C@@H](C(=O)N[C@@H]1C(=O)N2C(C(=O)O)=C(Cl)CS[C@H]12)c1ccccc1`, in assay [1], the activity change, negative = inhibition was -8.83% [at 11.5 µM]. For the same molecule, the Potency in assay [5] was 0.686 µM (active). Moreover, the Potency result in [6], in [8], in assay [9], in assay [13], in assay [14] and in assay [10] was “inactive” each time. Moreover, the Potency result in [11] and in assay [12] was “inactive” throughout. Besides, the activity (max response) in assay [3] is 7.53%. Further, in [4], the activity change, negative = viability loss is -18.4% [at 9.17 µM].
In the case of `Cc1oc(=O)oc1CN1CCN(c2cc3c(cc2F)c(=O)c(C(=O)O)c2n3C(C)S2)CC1` (stereo not given), the Potency entry in assay [1], in [6], in [7], in assay [13], in [14] and in [4] was “inactive” each time. Further, the Potency in assay [5] is 18.6 µM (active). Besides, in [3], the activity (max response) is 4.83% and 4.68%.
Take `Cc1cc(CS(=O)(=O)c2ccccc2)cc(OCc2ccc(CN3CCCC3CO)cc2)c1` (stereo not given): the Potency entry in assay [1] is “inactive”. For the same molecule, in [5], the Potency is 14.6 µM (active).
For the molecule `C#CCC(Cc1cnc2nc(N)nc(N)c2n1)c1ccc(C(=O)N[C@@H](CCC(=O)O)C(=O)O)cc1` (stereo not given in full), in assay [1], the Potency entry was “inactive”. In addition, the Potency is 0.0021 µM (active) in [5]; 0.187 µM (active) in assay [6]; 0.0372 µM (active) in [9]; 0.059 µM (active) in assay [11]; 0.0355 µM (active) in assay [3]; 0.0158 µM (active) in [4].
With `C[C@H]1CO[C@@H]2Cn3cc(C(=O)NCc4ccc(F)cc4F)c(=O)c(O)c3C(=O)N12`, in assay [1], the Potency result was “inactive”. Also, the Potency in [5] is 7.31 µM (active).
Turning to `O=C(Cc1ccc(-c2ccc(OCCN3CCOCC3)cc2)cn1)NCc1ccccc1`, the Potency entry in [1] was “inactive”. Besides, the Potency in [5] is 206 nM (active) and 105 nM (active); in assay [9] it was 0.0332 µM (active); in [13] it was 0.0372 µM (active); in assay [14], 0.0372 µM (active); in [10], 0.0264 µM (active); in assay [11] it was 0.0264 µM (active). Besides, the results for the Potency in [12], in assay [3] and in assay [4] were 0.0296 µM (active), 0.199 µM (active) and 0.178 µM (active), respectively.
